From PubChem
HepG2 viability: HepG2 cytotoxicity, counter-screen for TGF-b inhibitors; AID 588856; HepG2 CAGA-GFP viability, ATP luminescence, 18 h; Potency, µM (doses to about 46.1 µM), hits mostly cytotoxic; actives 0.76% (n = 410,000)
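HepG2 CAGA-GFP cells (1000/well, DMEM with 1% FBS) received compound, then TGF-beta at 500 pg/mL final, and were incubated 18 hours at 37 degrees C. Viability was read by CellTiter-Glo luminescence. Media-only wells were set as complete cell-killing and DMSO as no toxicity.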
KB-V1 cytotox: kills drug-selected multidrug resistant KB-V1 cells; Potency, µM (doses to about 46.1 µM), usual class: cytotoxic; KB-V1 MDR cells viability, CellTiter-Glo, 72 h; actives 3.4% (n = 400,000); note: nearly all actives have a fitted effect of over 60% in size
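qHTS viability screen in drug-selected KB-V1 MDR cells: 72 h compound treatment at 37 degrees C, ATP luminescence end point.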
TGFb inhibitor: blocks TGF-b signaling; actives 1.2% (n = 410,000); HepG2 CAGA-GFP TGF-b/SMAD3 reporter, GFP fluorescence, 18 h; TGF-beta stimulated, 500 pg/mL final; Potency, µM (highest dose often 46.1 µM), hits mostly inhibitors; note: nearly all actives have a fitted effect of over 65% in size
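First, reporter cells (HEPG2 CAGA-GFP) rested 2 h at 37 degrees C. Next, compounds were pinned in and TGF-beta added to 500 pg/mL final. After 18 h, GFP was imaged per cell and summed per well.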
KB-3-1 cytotox: kills parental KB-3-1 adenocarcinoma cells; KB-3-1 viability, CellTiter-Glo ATP luminescence, 72 h; Potency, µM (highest dose often 46.1 µM), actives largely listed as cytotoxic; actives 1.4% (n = 400,000); note: nearly all actives have a fitted effect of over 60% in size
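Cells are dispensed, compounds pinned in, plates held at 37 °C for 72 h, then CellTiter-Glo is added and luminescence read after 10 minutes. Cell line: parental KB-3-1 in phenol-red-free DMEM, 10% FBS.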
ATXN viability: reduces viability in counter-screen for ATXN expression inhibitors. AID 651635. actives 0.49% (n = 400,000). S2 cells (HEK-293 line with an ATXN2-luciferase reporter) viability, CellTiter-Fluor protease fluorescence, 24 h. Potency, µM (doses to about 56.7 µM), hits mostly cytotoxic; note: nearly all actives have a fitted effect of over 40% in size
ATXN2 expr inh: ATXN2 expression inhibition | actives 0.72% (n = 360,000) | Potency, µM (series often up to 57 µM), hits mostly inhibitors | AID 1745845 | HEK-293 ATXN2-luciferase reporter, luminescence, 24 h; note: nearly all actives have a fitted effect of over 55% in size
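qHTS (up to 57 uM final) was run with 24 h compound exposure of reporter cells at 37 °C. Each well was multiplexed: SteadyGlo luminescence measured ATXN2-luciferase expression after a fluorogenic Gly-Phe-AFC viability readout (25 uM final).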
Numbers stand for hits; . = inactive; ? = inconclusive; / = no result given; [ ] = dose if it differs, or a comment. Compounds with a hit are over-represented: about 5.9% of the library has one in this group of screens. Calls come from the whole dose curve; as a rule, active = well fitted curve in the direction sought with a large enough effect; inconclusive = small, poorly fitted or top-dose-only effect, or another doubt; inactive = no such curve, though single readings can be large; an effect the other way counts as inactive or inconclusive.

SMILES	HepG2 viability	KB-V1 cytotox	TGFb inhibitor	KB-3-1 cytotox	ATXN viability	ATXN2 expr inh
CC(C)(C)C(=O)Cn1ncc(Cl)c(Cl)c1=O	.	?	.	.	7.94µM	/
CCOc1ccc(CCNC(=O)Cn2c(-c3cccs3)cc3cc(F)ccc32)cc1OCC	.	?	?	6.5µM	11µM	22µM
Cc1noc(/C=C/c2ccco2)c1S(=O)(=O)N1CCC(C(=O)Nc2ccc(F)c(Cl)c2)CC1	.	/	2.5µM	/	/	/
COC(=O)[C@@H]1C[C@]2(OC(=O)c3ccccc3)C=CC(=O)C[C@@H]2N1C(=O)OCc1ccccc1	.	.	?	?	/	14µM
Cc1ccc(S(=O)(=O)N(CC(=O)Nc2ccccc2-c2ccccc2)c2ccc(C)cc2C)cc1	.	?	?	.	.	.
O=C(CCl)N(c1ccccc1)C1CCCCC1	18µM	?	?	.	?	?
COc1ccccc1-c1noc(CCC(=O)Nc2cccc(C(F)(F)F)c2)n1	.	20.6µM	.	?	?	.
COCCCNC(=O)c1ccc(-n2c(-c3ccccc3)cc3c2CCC(C)C3)cc1 (stereo not given)	.	/	.	/	/	/
O=C(COC(=O)CNC(=O)C1CCCCC1)NC1CC1	.	.	.	?	/	/
COc1ccccc1N1CCN(c2cc(=O)n(Cc3ccc(F)cc3)c(=O)[nH]2)CC1	.	?	.	5.17µM	?	.
COc1ccc(C(=O)NC(CC(C)C)C(=O)O)cc1OC (stereo not given)	.	.	.	.	.	.
CCn1c2c(c(=N)c3c1CCC3)CCCC2	.	?	.	12µM	.	.
O=C(Nc1cccc(Br)c1)c1ccn[nH]1	.	?	.	11.2µM	/	/
Cc1cccc(NC(=O)c2ccccc2NC(=O)C2CCCCC2)c1C	.	18.4µM	.	.	.	.
CCOc1ccc(-n2c(C)cc(C(=O)CCl)c2C)cc1	.	?	13µM	4.6µM	/	24µM
CNC(=S)N/N=C/c1ccc(-c2cccc(C(=O)O)c2)o1	11µM	21µM	.	15µM	.	.
Cc1cc(C)c(NC(=O)CSc2ncc(S(=O)(=O)c3ccc(C(C)(C)C)cc3)c(=O)[nH]2)c(C)c1	.	.	.	.	.	.
COc1ccccc1CNC(=O)C(CCSC)NC(=O)C1CCC(C)CC1 (stereo not given)	.	4.1µM	.	.	.	.
O=C(/C=C/c1ccccc1)NNC(=O)C1CC1	.	.	14.1µM	.	.	.
CCOC(=O)C(C)(C)N(Cc1cccc(C)c1)S(=O)(=O)c1ccc(Cl)c([N+](=O)[O-])c1	.	.	?	20.6µM	/	?
O=C(Nc1ccccc1)N1CCN(Cc2ccc(Cl)cc2)CC1	.	.	.	.	?	/
CC(C)n1cnc2c(Nc3ccc(F)c(Cl)c3)nc(NCCO)nc21	.	.	?	.	?	.
Cc1nc(C(=O)Nc2cc(Cl)ccc2Cl)nn1-c1cc(OC(C)C)c(Cl)cc1Cl	.	14.6µM	.	.	.	.
C=CCn1cnc2c(c1=O)c1nc3ccccc3nc1n2/N=C/c1cccc(OC)c1OC	.	23µM	.	.	?	.
CCOc1ccc2[nH]c3c(NCCc4ccc(OC)c(OC)c4)ncnc3c2c1	.	.	.	.	?	17.8µM
SMILES	HepG2 viability	KB-V1 cytotox	TGFb inhibitor	KB-3-1 cytotox	ATXN viability	ATXN2 expr inh
CCOC(=O)C1=C(Nc2ccccc2)CC(C)(O)C(C(=O)OCC)C1c1ccc(Cl)cc1 (stereo not given)	.	21µM	?	?	?	?
CCOc1ccccc1NC(=S)N(Cc1cc2ccc(C)cc2[nH]c1=O)CC1CCCN1CC (stereo not given)	.	.	?	13µM	?	.
COc1ccc2cnnc(SCC(=O)Nc3ccc(C(=O)O)cc3)c2c1OC	.	?	.	.	.	.
C=CCNc1nc2cc(-c3cccc(Cl)c3)sc2c(=O)n1C	.	?	.	.	?	.
COC(=O)NNC(=O)/C=C/c1ccccc1	.	.	.	.	.	.
COCc1c(C(=O)N2CCN(Cc3ccc4c(c3)OCO4)CC2)oc2ccccc12	.	.	.	?	.	.
COC(=O)c1c(OCc2ccccn2)cc(=O)n2c1CCN(Cc1cccc(C(F)(F)F)c1)CC2	/	/	/	/	.	/
C=C(C)c1cccc(C(C)(C)NC(=O)Nc2cc(C)ccn2)c1	.	16.4µM	11.2µM	?	?	.
CN(C)c1ccc(C(CNC(=O)COc2ccccc2)N2CCOCC2)cc1 (stereo not given)	.	.	.	.	/	/
Cc1cc(NC(=O)CSc2nnc3c(C)cc4c(C)ccc(C)c4n23)no1	.	3.26µM	.	.	?	.
CN(C)CC(C)(O)c1ccc2c(c1)CN(Cc1cccn1-c1ncccn1)CCO2 (stereo not given)	/	/	/	/	.	/
COCCNC(=O)c1cc2c(=O)n(C)c3ccccc3c2n1C	.	?	.	.	.	.
CC(C)CC(NC(=O)C1CCC(C)CC1)C(=O)NCc1cccnc1 (stereo not given)	.	18µM	.	.	.	.
CCCCCCC(=O)N(O)C1CC(=O)N(c2ccc(F)cc2)C1=O (stereo not given)	.	.	17.8µM	.	?	.
N=C1/C(=C/c2cccs2)C(=O)N=C2SN=C(SCc3ccccc3)N12	.	23µM	.	?	.	.
O=C(C[n+]1c(Cl)ccc2ccccc21)c1ccc2ccccc2c1	.	.	.	?	/	/
CCOC(=O)C(=O)/C(C#N)=C/Nc1ccccc1	.	?	.	.	.	.
O=C(Nc1cccc(C(F)(F)F)c1)C1Cc2c(-c3cccc(F)c3)ccnc2O1 (stereo not given)	.	?	?	?	?	?
C=C1C=C(C(F)F)n2ncc(C(=O)N3CCc4ccccc4C3)c2N1	.	.	.	?	/	/
COc1ccc(-c2nc(NC(=O)c3cc(C(C)(C)C)nn3C)sc2C)cc1	.	2.3µM	?	.	.	.
CN(CC(=O)Nc1cccc(F)c1)C(=O)c1cc(-c2cccs2)nn1-c1ccccc1	.	?	.	.	.	.
Cc1cnc(SCC2CCCO2)nc1C1CCCN(Cc2nc(-c3ccccc3)cs2)C1 (stereo not given)	/	/	/	/	.	/
CCN(CC(=O)NCc1ccc(F)cc1)C(=O)c1ccc(C)o1	.	.	.	.	.	.
CCOC(=O)C(=O)Nc1nc(-c2ccccc2)c(-c2ccccc2)o1	.	.	.	.	.	.
